# Among all 290,000 compounds or so, about 1,500 (0.52%) were called active. Many of the other results were omitted from the sample, so actives are more common in it than they were. Unmarked numbers belong to inactive results. Rule as the data show it: active = inhibition above about 50%; inactive = the rest.
# Molecular target: Dual specificity protein phosphatase 3 (Homo sapiens) (UniProt P51452)
# Assay: inhibition of human DUSP3 activity – biochemical, absorbance, uHTS, primary screen (AID 1654)
# Conditions: recombinant VHR phosphatase, pNPP absorbance, at 13.3 µM, hits give high values
# Dual specificity protein phosphatase 3 (Homo sapiens), sequence (P51452 whole entry, looked up): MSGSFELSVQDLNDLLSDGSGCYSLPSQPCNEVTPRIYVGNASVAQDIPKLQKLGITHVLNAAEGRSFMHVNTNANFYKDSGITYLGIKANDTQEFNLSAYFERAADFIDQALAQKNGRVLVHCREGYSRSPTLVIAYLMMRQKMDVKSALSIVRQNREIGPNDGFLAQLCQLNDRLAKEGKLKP
row,Structure (SMILES),inhibition
1,Cc1sc2ncn(CC(=O)NCCN(C)C)c(=O)c2c1S(=O)(=O)N1CCC(C)CC1,5.1%
2,CCCn1nnnc1NCc1ccc(CC)cc1,10.8%
3,CC(=O)c1ccc(NC(=O)CCc2nnc3ccc(NCc4ccco4)nn23)cc1,-9.1%
4,CCOc1ccccc1CN1CCN(C2CCC2)CC1CCO (stereo unspecified),6.5%
5,Cc1cc(C)c(C#N)c(Nc2cccc(Br)c2)n1,0.3%
6,O=C(CNC(=O)c1cccnc1)N/N=C/c1cccnc1,17.2%
7,Cc1ccccc1NC(=O)CN1C(=O)N/C(=C\c2cccn2-c2cccc(C(=O)O)c2)C1=O,35.6%
8,COc1ccc(NC(=O)C2CCCN(S(=O)(=O)c3cccc4cccnc34)C2)cc1OC (stereo unspecified),23.6%
9,Cc1ccccc1Nc1c([N+](=O)[O-])ccc2nonc12,17.2%
10,Cc1nc(C)c(-c2nnc(-c3cccc(S(=O)(=O)N(C)C)c3)o2)cc1C(=O)NN,1%
11,Nc1nonc1-n1nnc(C(=O)N/N=C\c2ccncc2)c1CN1CCCCC1,13%
12,CCOc1ncccc1C(=O)N(C)CC(=O)Nc1ccc(F)cc1,59.9% (active)
13,CCc1cc(-c2nnc(SCC(=O)NC3CC3)n2C)cs1,24%
14,CCOc1ccccc1OCCCNCc1ccccc1,59.7% (active)
15,CCS(=O)(=O)NCCc1ccc(OC)c(OC)c1,3.5%
16,CCCCc1ccc(NC(=S)NCCCN2CCOCC2)cc1,52.9% (active)
17,COc1cc(C(=S)NCc2ccccc2)cc(Br)c1O,25.9%
18,CC(=O)Nc1ccc(Nc2ncnc3c2nnn3Cc2ccccc2Cl)cc1,52% (active)
19,COc1ccc(NC(=S)N2CCCC(CO)C2)c(OC)c1 (stereo unspecified),-17.2%
20,COCC1CCN(C(=O)C2CCC(=O)N(CC3CCCCC3)C2)CC1 (stereo unspecified),6.5%
21,Cn1c(=O)n(C)c2cc(S(=O)(=O)N3CCCc4ccccc43)ccc21,3.5%
22,Cc1ccccc1NS(=O)(=O)CCCCC(Cl)(Cl)Cl,15.4%
23,CCCC(C)NC(=O)C1CCN(C(=O)C2CC(=O)N(c3ccc(C)cc3)C2)CC1 (stereo unspecified),13%
24,O=S(=O)(NC1CCCCC1N1CCC(O)CC1)c1ccc(Cl)cc1 (stereo unspecified),17.2%
25,OC(CNCc1ccc2c(c1)OCO2)COc1ccccc1 (stereo unspecified),0.8%
26,Cn1c(SCC(=O)NC2CCCCC2)nnc1-c1ccc(N)cc1,15.8%

# Reference: PubChem BioAssay AID1654 (Sanford-Burnham Center for Chemical Genomics, 2009)
